PubChem BioAssay (Tox21)
Where “and” joins values, the source holds several entries; their conditions need not be identical. Equal values may be shown once. Records with an inconclusive call do not appear. Where a call stands in place of a potency, no number is given. Where a structure was tested more than once in an assay, its records may differ in their call. Calls of active or inactive are those of the source. Unless noted, the call rests on the fitted dose curve; in most records, active means well fitted curve in the direction sought with a large enough effect in the repeat runs; inconclusive means weak or mixed curves; inactive means no such curve, though single readings can be large; an effect the other way counts as inactive or inconclusive.

Legend:
[1] = biological target: Aryl hydrocarbon receptor (Homo sapiens) (UniProt P35869); assay: qHTS assay to identify small molecule that activate the aryl hydrocarbon receptor (AhR) signaling pathway (AID 743085); conditions: HepG2 AhR-luc (HG2L7.5c1), luciferase, 24 h; series mostly up to 70.3 µM; further: nearly all actives have a fitted effect of over 15% in size; further: potency means the concentration at half of the fitted maximal effect;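 on activation: HG2L7.5c1 human HepG2 liver cells with stably integrated DRE-driven firefly reporter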
Method in brief: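 HepG2 cells (HG2L7.5c1) stably carrying a firefly luciferase reporter driven by 20 dioxin responsive elements were exposed to compound for 24 h at 37C after a 5 h settling period; luminescence rise (ONE-Glo) indicated activation.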

[2] = qHTS assay to identify small molecule that activate the aryl hydrocarbon receptor (AhR) signaling pathway - cell viability counter screen (AID 743086); conditions: HepG2-AhR-luc viability, CellTiter-Fluor, 24 h; series mostly up to 70.3 µM; further: nearly all actives have a fitted effect of over 45% in size; further: potency means the concentration at half of the fitted maximal effect
Method in brief: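 HepG2-AhR-luc (HG2L7.5c1) cells, 4000/well, were preincubated 5 h at 37C, exposed to compound in qHTS format for 24 hr at 37C, then given CellTiter-Fluor for 30 min; viability was read as fluorescence in the reporter wells.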

[3] = biological target: Peroxisome proliferator-activated receptor gamma (Homo sapiens) (UniProt P37231); assay: qHTS assay to identify small molecule agonists of the peroxisome proliferator-activated receptor gamma (PPARg) signaling pathway (AID 743094; active means well fitted activation curve with a large enough effect in the signal ratio in the repeat runs, not every such curve was filed as active; the % refers to the signal ratio); conditions: HEK293H PPARg-UAS-bla, beta-lactamase FRET ratio, 17 h; series mostly up to 57 µM
Method in brief: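 Beta-lactamase FRET fluorescence was the read-out after a 1 h room-temperature substrate step, following 17 h compound treatment at 37C of HEK293H cells expressing a UAS-driven bla reporter responsive to PPARg.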

[4] = biological target: Peroxisome proliferator-activated receptor gamma (Homo sapiens) (UniProt P37231); assay: qHTS assay to identify small molecule antagonists of the peroxisome proliferator-activated receptor gamma (PPARg) signaling pathway (AID 743191; calls by dose curve; further: nearly all actives have a fitted effect of over 30% in size; further: potency means the concentration at half of the fitted maximal effect); conditions: HEK293H PPARg-UAS-bla, beta-lactamase ratio, antagonist, 17 h; series mostly up to 62.6 µM
Method in brief: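 GeneBLAzer PPARg UAS-bla HEK293H cells carrying a UAS-driven beta-lactamase reporter were plated at 3000 cells/well, preincubated 5 h at 37C, then given compound for 17 h at 37C; LiveBLAzer B/G FRET substrate was read after 1 h at room temperature.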

[5] = qHTS assay to identify small molecule antagonists of the peroxisome proliferator-activated receptor gamma (PPARg) signaling pathway - cell viability counter screen (AID 743194); conditions: PPARg-bla HEK293H viability, CellTiter-Glo luminescence, 17 h; Potency: co-treated with 50 nM rosiglitazone unless noted; series mostly up to 62.6 µM; further: nearly all actives have a fitted effect of over 55% in size; further: potency means the concentration at half of the fitted maximal effect
Method in brief: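 PPARg-UAS-bla HEK293H cells were plated, rested 5 h at 37 C, then treated with compounds plus rosiglitazone (50 nM final) for 17 h at 37 C; viability was then read by CellTiter-Glo luminescence after 30 min at room temperature.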

[6] = qHTS assay for small molecule agonists of the antioxidant response element (ARE) signaling pathway (AID 743202; active means well fitted activation curve with a large enough effect in the signal ratio in the repeat runs, not every such curve was filed as active; the % refers to the signal ratio; further: potency means the concentration at half of the fitted maximal effect); conditions: HepG2 ARE-bla reporter, beta-lactamase FRET, 16 h; series mostly up to 73.3 µM
Method in brief: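 Compounds delivered in DMSO to ARE-bla HepG2 cells (2,000 cells/well, pre-incubated 5 h) and left 16 h at 37 C. LiveBLAzer B/G FRET substrate then added for 2 h at RT before fluorescence reading.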

[7] = qHTS assay for small molecule agonists of the antioxidant response element (ARE) signaling pathway - cell viability counter screen (AID 743203; calls by dose curve; further: nearly all actives have a fitted effect of over 55% in size); conditions: ARE-bla HepG2 viability, CellTiter-Glo luminescence, 16 h; series mostly up to 73.3 µM
Method in brief: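 HepG2 cells carrying ARE-driven beta-lactamase; 2,000 cells/well; 5 hrs plating; compound pinned from DMSO; 16 hrs 37C/5% CO2; CellTiter-Glo added; 30 min RT; luminescence.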

[8] = qHTS assay for small molecule activators of the heat shock response signaling pathway - cell viability counter screen (AID 743209); conditions: HSE-bla HeLa viability, CellTiter-Glo luminescence, 5 h; series mostly up to 62.6 µM; further: nearly all actives have a fitted effect of over 50% in size; further: potency means the concentration at half of the fitted maximal effect
Method in brief: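 Luminescence from CellTiter-Glo, added after the beta-lactamase FRET read, gave the viability signal. Cells were HSE-bla HeLa treated with DMSO-dissolved compounds for 5 h at 37 C following overnight plating.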

[9] = qHTS assay for small molecule activators of the heat shock response signaling pathway (AID 743210; active means well fitted activation curve with a large enough effect in the signal ratio in the repeat runs, with a control signal flat, not every such curve was filed as active; the % refers to the signal ratio;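 further: HeLa cells with beta-lactamase reporter driven by heat shock elements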); conditions: HeLa HSE-bla reporter, beta-lactamase ratio, 5 h; series mostly up to 62.6 µM
Method in brief: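 Reporter gene assay: HeLa cells stably bearing an HSE-bla construct, compound treatment 5 h at 37 C, LiveBLAzer substrate 2.5 h at RT, fluorescence intensity.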

[10] = qHTS assay to identify small molecule agonists of the peroxisome proliferator-activated receptor delta (PPARd) signaling pathway - cell viability counter screen (AID 743211); conditions: PPARd-bla HEK293H viability, CellTiter-Glo luminescence, 17 h; series mostly up to 62.6 µM; further: nearly all actives have a fitted effect of over 55% in size
Method in brief: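 PPARd-bla HEK293H cells (UAS-beta-lactamase reporter) were treated with compounds for 17 h at 37 C. Viability was then read in the same wells by CellTiter-Glo luminescence after 30 min at room temperature.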

Chain of Aryl hydrocarbon receptor (Homo sapiens) (P35869 whole entry, looked up): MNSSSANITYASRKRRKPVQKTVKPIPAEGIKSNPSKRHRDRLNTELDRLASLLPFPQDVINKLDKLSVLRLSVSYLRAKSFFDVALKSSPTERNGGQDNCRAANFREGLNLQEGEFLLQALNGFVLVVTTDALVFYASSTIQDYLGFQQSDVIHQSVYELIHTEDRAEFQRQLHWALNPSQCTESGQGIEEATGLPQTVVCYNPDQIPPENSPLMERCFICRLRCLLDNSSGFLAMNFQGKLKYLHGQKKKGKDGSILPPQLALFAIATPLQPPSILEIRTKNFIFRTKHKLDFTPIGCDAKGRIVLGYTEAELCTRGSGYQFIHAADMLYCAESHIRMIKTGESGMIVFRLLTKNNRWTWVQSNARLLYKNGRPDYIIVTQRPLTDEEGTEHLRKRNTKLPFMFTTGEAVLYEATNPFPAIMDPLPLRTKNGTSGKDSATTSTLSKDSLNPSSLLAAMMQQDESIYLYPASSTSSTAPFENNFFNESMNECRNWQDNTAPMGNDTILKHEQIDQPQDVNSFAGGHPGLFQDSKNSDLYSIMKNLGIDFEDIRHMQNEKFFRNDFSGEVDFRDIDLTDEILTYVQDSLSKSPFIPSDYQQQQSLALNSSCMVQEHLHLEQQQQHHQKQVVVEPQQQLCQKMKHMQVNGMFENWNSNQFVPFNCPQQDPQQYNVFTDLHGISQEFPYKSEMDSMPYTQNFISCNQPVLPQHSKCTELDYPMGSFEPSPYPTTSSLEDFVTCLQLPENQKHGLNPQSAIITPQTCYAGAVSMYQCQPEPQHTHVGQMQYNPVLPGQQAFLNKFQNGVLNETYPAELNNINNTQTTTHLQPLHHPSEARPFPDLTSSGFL
Chain of Peroxisome proliferator-activated receptor gamma (Homo sapiens) (P37231 whole entry, looked up): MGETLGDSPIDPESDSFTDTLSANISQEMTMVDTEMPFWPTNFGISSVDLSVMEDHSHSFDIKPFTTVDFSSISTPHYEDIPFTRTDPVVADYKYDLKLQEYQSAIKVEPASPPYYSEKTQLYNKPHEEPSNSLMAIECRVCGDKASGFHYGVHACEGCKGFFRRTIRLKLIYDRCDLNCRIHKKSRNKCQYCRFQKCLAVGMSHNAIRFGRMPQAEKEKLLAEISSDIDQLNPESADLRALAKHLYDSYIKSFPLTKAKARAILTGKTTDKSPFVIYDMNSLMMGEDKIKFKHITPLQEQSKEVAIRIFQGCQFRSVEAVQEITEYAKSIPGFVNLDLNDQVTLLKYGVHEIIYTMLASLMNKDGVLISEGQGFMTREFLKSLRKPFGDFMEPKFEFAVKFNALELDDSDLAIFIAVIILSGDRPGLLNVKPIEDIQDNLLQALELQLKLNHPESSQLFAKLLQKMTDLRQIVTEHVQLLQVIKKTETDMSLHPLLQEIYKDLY

| SMILES | Potency [1] | Potency [2] | outcome [3] | Potency [4] | Potency [5] | Potency [6] | Potency [7] | Potency [8] | outcome [9] | Potency [10] |
| --- | --- | --- | --- | --- | --- | --- | --- | --- | --- | --- |
| CCCCCCCCCCn1cc[n+](C)c1 | inactive | inactive | inactive | inactive | 22.1 µM [setting not given] (active) and 24.6 µM [setting not given] (active) and 4.89 µM [setting not given] (active) | 2.19 µM (active) and 4.85 µM (active) and 2.16 µM (active) | inactive | 39.3 µM (active) | inactive |  |
| OCCOc1ccccc1 | inactive | inactive | inactive | inactive | inactive | inactive | inactive | inactive | inactive | inactive |
| COc1ccccc1N | 54.4 µM (active) and inactive | inactive | inactive | inactive | inactive | inactive | inactive | inactive | inactive |  |
| O=P1(N(CCCl)CCCl)NCCCO1 (centres undefined) | inactive | inactive | inactive | inactive | inactive | inactive | inactive | inactive |  | inactive |
| O=C(O)CC(O)(CC(=O)O)C(=O)O | inactive | inactive | inactive | inactive | inactive | inactive | inactive | inactive | inactive |  |
| C[N+](C)(C)Cc1ccccc1 | inactive | inactive | inactive |  | inactive | inactive | inactive | inactive |  |  |
| O=[N+]([O-])c1ccccc1O | inactive | inactive | inactive | inactive | inactive | inactive | inactive | inactive | inactive |  |
| Nc1ccc(-c2ccc(N)cc2)cc1 | 9.58 µM (active) and inactive and 61.1 µM (active) | inactive | inactive | inactive | inactive | inactive | inactive | inactive | inactive | inactive |
| CCCCCCCCCCCCCCCCn1cc[n+](C)c1 | inactive | 62.4 µM (active) and inactive and 30.7 µM (active) | inactive | inactive |  |  |  |  | inactive |  |
| CCNc1nc(Cl)nc(NCC)n1 | inactive | inactive | inactive | inactive | inactive | inactive | inactive | inactive | inactive |  |
| Nc1ccc(-c2ccc(N)c(Cl)c2)cc1Cl | 7.74 µM (active) and 6.4 µM (active) and 19.3 µM (active) | inactive | inactive | inactive and 49 µM (active) | inactive | 1.38 µM (active) and 2.02 µM (active) and 1.72 µM (active) | inactive | inactive |  | inactive |
| COCC(=O)N(c1c(C)cccc1C)C(C)C(=O)OC (centres undefined) | inactive | inactive | inactive | inactive | inactive | inactive | inactive | inactive | inactive |  |
| COc1ccc(N)cc1 | 60.1 µM (active) and inactive and 30.6 µM (active) | inactive | inactive |  | inactive | inactive | inactive | inactive | inactive | inactive |
| O=C(O)C(Cl)Cl | inactive | inactive | inactive | inactive | inactive | inactive | inactive | inactive | inactive |  |
| CC(Cl)(Cl)C(=O)O | inactive | inactive | inactive | inactive | inactive | inactive | inactive | inactive | inactive |  |
| O=c1nc(O)n(Cl)c(=O)n1Cl | inactive | inactive | inactive | inactive | inactive | inactive | inactive | inactive |  |  |
| C1CCC(NC2CCCCC2)CC1 | inactive | inactive | inactive | inactive | inactive | inactive | inactive | inactive | inactive | inactive |
| CCOP(=S)(OCC)Oc1ccc2c(C)c(Cl)c(=O)oc2c1 | 596 nM (active) and 98 nM (active) | inactive | inactive |  | inactive | inactive | inactive | inactive | inactive |  |
| COP(=O)(OC)OC=C(Cl)Cl | inactive | inactive | inactive |  | inactive | inactive | inactive | inactive |  | inactive |
| Cc1cc(Cl)ccc1N | 31.3 µM (active) and 33.6 µM (active) | inactive | inactive | inactive | inactive | inactive | inactive | inactive | inactive | inactive |
| Nc1ccc(Cl)cc1 | 24.3 µM (active) and 30.6 µM (active) and 24.8 µM (active) | inactive | inactive | 87.1 nM (active) | inactive | inactive | inactive | inactive | inactive | inactive |
| CN(C)[C@@H]1C(=O)C(C(N)=O)=C(O)[C@@]2(O)C(=O)C3=C(O)c4c(O)cccc4[C@@](C)(O)[C@H]3[C@H](O)[C@@H]12 | inactive | inactive | inactive | inactive | inactive | inactive | inactive | inactive |  |  |
| CNC | inactive | inactive | inactive | inactive | inactive | inactive | inactive | inactive | inactive |  |
| O=c1[nH]c(=O)n(Cl)c(=O)n1Cl | inactive | inactive | inactive | inactive | inactive | inactive | inactive | inactive |  |  |
| CCCC[N+]1(C)CCCCC1 | inactive | inactive |  |  | inactive | inactive | inactive | inactive |  |  |
| COP(=O)(OC)C(O)C(Cl)(Cl)Cl (centres undefined) | inactive | inactive | inactive |  | inactive |  | inactive | inactive | inactive |  |
| Oc1ccccc1-c1ccccc1 | inactive and 24.9 µM (active) | inactive | inactive | inactive | inactive | 55.8 µM (active) | inactive | inactive |  |  |
| Cc1cc(Cl)ccc1OCC(=O)O | inactive | inactive | inactive | inactive | inactive | inactive | inactive | inactive | inactive |  |
| CCn1cc[n+](C)c1C | inactive | inactive | inactive | inactive | inactive |  | inactive | inactive | inactive | inactive |
